NPC1 promoter act = qHTS Assay for NPC1 Promoter Activators | Huh7 NPC1 promoter luciferase reporter, 24 h | Potency, µM (series often up to 9.22 µM), inactives show top-dose activation, hits mostly activators | AID 485313, 2010 | 2.4% of 320,000 active; further: % of control where 0% means no effect; nearly all actives have a fitted effect of over 60% in size
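Stable NPC1-promoter luciferase Huh7 line; cpd (DMSO) 24 h, 37 °C, 5% CO2; Amplite luciferase reagent 10 min RT; luminescence readout. qHTS format.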
FLuc counter = qHTS profiling assay for firefly luciferase inhibitor/activator using purifed enzyme and Km concentrations of substrates (counterscreen for miR-21 project); Luciferin 4-monooxygenase (Photinus pyralis), P08659; purified FLuc, Km substrates, luminescence inhibition; Potency, µM (highest dose often 57.5 µM), for the others: top-dose activity change, negative = inhibition, hits mostly inhibitors; 6.9% of 360,000 active;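 further: plate controls were vehicle for no effect and reference inhibitor for full effect; nearly all actives have a fitted effect of over 55% in size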
Target sequence (P08659 whole entry, looked up): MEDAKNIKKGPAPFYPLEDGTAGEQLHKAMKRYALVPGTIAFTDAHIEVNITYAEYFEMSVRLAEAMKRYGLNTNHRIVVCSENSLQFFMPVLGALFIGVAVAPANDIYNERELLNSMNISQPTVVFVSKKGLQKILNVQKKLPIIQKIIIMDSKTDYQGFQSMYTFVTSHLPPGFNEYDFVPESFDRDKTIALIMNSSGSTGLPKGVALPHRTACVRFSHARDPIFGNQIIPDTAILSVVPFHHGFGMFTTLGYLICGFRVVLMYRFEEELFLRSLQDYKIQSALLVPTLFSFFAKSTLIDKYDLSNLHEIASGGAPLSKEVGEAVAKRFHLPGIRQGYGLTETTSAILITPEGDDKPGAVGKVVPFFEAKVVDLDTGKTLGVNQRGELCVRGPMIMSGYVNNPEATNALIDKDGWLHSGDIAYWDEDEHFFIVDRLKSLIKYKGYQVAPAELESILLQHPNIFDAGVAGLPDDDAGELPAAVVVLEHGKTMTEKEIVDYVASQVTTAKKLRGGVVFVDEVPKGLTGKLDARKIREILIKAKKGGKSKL
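Purified P. pyralis luciferase, 10 nM final, with Km-level 10 uM D-luciferin and 10 uM ATP in 50 mM Tris acetate pH 7.5, 10 mM Mg acetate, 0.01% Tween-20, 0.05% BSA; 6-point qHTS titration about 60 µM downward; luminescence read.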
SMN2 splice up = qHTS Assay for Enhancers of SMN2 Splice Variant Expression. HEK293 SMN2-luciferase splicing reporter, luminescence, 30-36 h. Potency, µM (top dose mostly 46.1 µM), for inactives: top-dose activity change, positive = activation, hits mostly activators. 2.8% of 210,000 active; further: % of control where 0% means no effect; nearly all actives have a fitted effect of over 55% in size
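HEK293 cells carry an SMN2 […]–luciferase reporter in which exon 7 inclusion puts luciferase in frame. Cells were plated 10-12 h before compound addition, then incubated 30-36 h at 37C. ONE-Glo luminescence was read; sodium butyrate at 4.5 mM final served as control.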
ELG1 genotox = qHTS screen for small molecules that induce genotoxicity in human embryonic kidney (HEK293T) cells expressing luciferase-tagged ELG1 | 1.3% of 330,000 active | Potency, µM (series often up to 46 µM), for inactives: top-dose activity change, positive = activation, usual class: activators | AID 504466, 2011 | HEK293T ELG1-luciferase reporter, luminescence, 16 h; further: % of control where 0% means no effect; nearly all actives have a fitted effect of over 60% in size
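HEK293T cells expressing luciferase-tagged ELG1 were treated with compound or DMSO for 16 hr at 37°C. Luciferase activity was then read after 30 min with ONE-Glo at room temperature; rising signal flags genetic stress.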
Rab9 prom act = qHTS Assay for Rab9 Promoter Activators. Huh7 Rab9 promoter-luciferase reporter, luminescence, 24 h. Potency, µM (highest dose often 9.22 µM), for the others: at the highest dose activation, negative = inhibition, hits mostly activators. 2.8% of 320,000 active; further: % of control where 0% means no effect; nearly all actives have a fitted effect of over 60% in size
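Luminescence from Amplite-detected luciferase (10 minutes, ambient) reports Rab9 promoter activation. Before that, stable Rab9-luciferase Huh7 cells (1500/well, reduced-serum OP-MEM I plus 10% FBS) were exposed to compound for 24 hours at 37C.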
An asterisk follows results filed as active; [ ] = another dose, or the depositor's remark. The list is not random: actives were taken first. Their share in the collection is about 7.4%. The call rests on the fitted dose curve; in most records, active means well fitted curve in the direction sought with a large enough effect; inconclusive means small, poorly fitted or top-dose-only effect, or another doubt; inactive means no such curve, though single readings can be large; an effect the other way counts as inactive or inconclusive. Potency means the concentration at half of the fitted maximal effect.

CCOCCCNC(=O)c1cc2c(=O)[nH]c3ccccc3c2n1C was read as FLuc counter 1% and SMN2 splice up 6%.
`COc1ccc(C2N(c3ccc4c(c3)OCCO4)C(=O)C2(F)F)cc1OC` (stereo not given) gave NPC1 promoter act 2%, FLuc counter 6%, ELG1 genotox 0% and Rab9 prom act 0%.
Screening Cc1ccc(C(=O)O)c(C(=O)Nc2nc(C)cs2)c1 returned NPC1 promoter act 0%, FLuc counter -1%, SMN2 splice up -8%, ELG1 genotox 1% and Rab9 prom act -1%.
For Cc1cc(N2CC(C(=O)Nc3nccs3)CC2=O)ccc1C(C)C (stereo not given) the results were NPC1 promoter act 1%, FLuc counter 11µM*, ELG1 genotox -4% and Rab9 prom act 13%.
CN(C)S(=O)(=O)c1ccc(C(=O)Nc2cccc(C(=O)O)c2)cc1 was read as FLuc counter 21µM* and SMN2 splice up 14%.
Screening O=C(N/N=C/c1cccc(C(F)(F)F)c1)c1ccc(O)cc1 returned NPC1 promoter act -3%, FLuc counter 17µM*, SMN2 splice up 11%, ELG1 genotox 7% and Rab9 prom act 14%.
Screening Cc1ccc(C)c(NC(=O)Cn2c(=O)n(Cc3ccc4c(c3)OCO4)c(=O)c3oc4ccccc4c32)c1 returned FLuc counter -1%.
Screening COc1ccc(N2CCN(C(=O)c3ccc(CNS(=O)(=O)c4cccc(OC)c4)cc3)CC2)cc1 returned NPC1 promoter act -6%, FLuc counter -1%, ELG1 genotox -15% and Rab9 prom act 0%.
For CCOc1ccc2nc(NC(=O)CSc3nc(SC)ns3)sc2c1 the results were NPC1 promoter act 22%, FLuc counter 24µM*, SMN2 splice up inconclusive, ELG1 genotox 18% and Rab9 prom act inconclusive.
`COC(=O)CC1C(=O)NCCN1Cc1cn(-c2ccc(C)cc2)nc1-c1cccc(C)c1` (stereo not given) gave NPC1 promoter act 2%, FLuc counter 17µM*, ELG1 genotox -3% and Rab9 prom act -3%.
For Cn1nc(C(F)(F)F)c2cc(C(=O)Nc3ccc(F)cc3)sc21 the results were NPC1 promoter act -2%, FLuc counter -3%, ELG1 genotox -5% and Rab9 prom act -17%.
`COCc1cc(C)nc2c1C(=O)NC(c1ccc(C)cc1)N2Cc1ccccc1` (stereo not given) gave FLuc counter -6%.
`COc1ccc(S(N)(=O)=O)cc1C(=O)OCCCOC(=O)c1cc(S(N)(=O)=O)ccc1OC` gave NPC1 promoter act -15%, FLuc counter -2%, ELG1 genotox 7.3µM* and Rab9 prom act -16%.
Screening CC(=O)c1cccc(NC(=S)NC(=O)c2ccccc2Br)c1 returned NPC1 promoter act 6%, FLuc counter 17µM*, SMN2 splice up -4%, ELG1 genotox 1% and Rab9 prom act 1%.
`COc1ccc(/C=N/NC(=O)c2nc(-c3ccccc3)n(-c3ccccc3)n2)cc1` gave NPC1 promoter act -5%, FLuc counter 15µM*, SMN2 splice up 4%, ELG1 genotox -2% and Rab9 prom act -7%.
O=C(COC(=O)c1ccccc1Cc1ccccc1)Nc1ccc(SC(F)F)cc1 was read as NPC1 promoter act inconclusive, FLuc counter 6µM*, ELG1 genotox inconclusive and Rab9 prom act 2.8µM*.
For COc1ccc(NC(=O)c2ccccc2-c2ccccc2C(=O)O)cc1 the results were NPC1 promoter act 0%, FLuc counter 3%, ELG1 genotox -2% and Rab9 prom act -3%.
Screening O=C(NCc1ccccc1)c1ccc2c(=O)[nH]c3c(C(=O)NCC4CCCO4)sc(=S)n3c2c1 (stereo not given) returned NPC1 promoter act -4%, FLuc counter 27µM*, SMN2 splice up 18%, ELG1 genotox -5% and Rab9 prom act 5%.
For O=c1c2ccccc2nc(-c2ccco2)n1Cc1ccccc1 the results were FLuc counter 13µM* and SMN2 splice up inconclusive.
`CCCCNC(=S)Nc1ccc(F)cc1` gave NPC1 promoter act 0%, FLuc counter 3%, ELG1 genotox -2% and Rab9 prom act -2%.
O=C(N/N=C/c1ccccn1)c1ccccc1 was read as NPC1 promoter act inconclusive, FLuc counter 11µM*, SMN2 splice up 11µM*, ELG1 genotox inconclusive and Rab9 prom act 3.5µM*.
`CC(OC(=O)CCC(=O)N1CCN(S(=O)(=O)c2ccc3ccccc3c2)CC1)C(=O)NC(N)=O` (stereo not given) gave NPC1 promoter act -2%, FLuc counter 1%, ELG1 genotox 2% and Rab9 prom act 2%.
O=C(Nc1cccnc1)c1ccc(-c2ccc(Cl)cc2)o1 was read as NPC1 promoter act inconclusive, FLuc counter 6µM*, SMN2 splice up 2%, ELG1 genotox 9% and Rab9 prom act inconclusive.
`COc1ccc(NC(=O)C(NC(C)=O)C(=O)Nc2ccc(F)cc2)cc1` (stereo not given) gave NPC1 promoter act -2%, FLuc counter -2%, ELG1 genotox 1% and Rab9 prom act -2%[1.84 µM].
CCc1ccc(-n2cccc2/C=C2/C(=N)N3C(=NC2=O)SN=C3S(C)(=O)=O)cc1 was read as NPC1 promoter act -3%, FLuc counter 17µM*, SMN2 splice up -10%, ELG1 genotox 0% and Rab9 prom act 3%.
`COc1ccc(C2=NS(=O)(=O)N(C)C(C(=O)Nc3ccc(F)cc3F)=C2)cc1` gave NPC1 promoter act -2%, FLuc counter -10%, ELG1 genotox 9% and Rab9 prom act 1%.
For Cc1c(Cl)cn2c(=O)cc(CN(C)Cc3nc4ccccc4c(=O)[nH]3)nc2c1Cl the results were NPC1 promoter act -3%, FLuc counter 0%, SMN2 splice up 0%, ELG1 genotox -8% and Rab9 prom act -1%.
CCOC(=O)/C(C#N)=C/c1cc(C)n(-c2ccccc2)c1C was read as NPC1 promoter act 3.2µM*, FLuc counter 0.54µM*, SMN2 splice up -73%, ELG1 genotox 0.65µM* and Rab9 prom act 0.56µM*.
C#CCN1C(=O)S/C(=C/C=C/c2ccc(N(C)C)cc2)C1=O was read as NPC1 promoter act 3.2µM*, FLuc counter 2.7µM*, SMN2 splice up 7.1µM*, ELG1 genotox 9.2µM* and Rab9 prom act 2µM*.

Compound activity: PubChem BioAssay, National Center for Advancing Translational Sciences (NCATS)
